# Assay outcomes: PubChem, National Center for Advancing Translational Sciences (NCATS)
# ELG1 repair inh = ELG1-dependent DNA repair inhibition | Potency, µM (doses to about 46.1 µM), for inactives: at the highest dose activity change, negative = inhibition, actives largely listed as inhibitors | AID 504467 | 330,000 compounds, 2.3% hits | HEK293T ELG1-luciferase reporter, luminescence, 16 h; DNA damage induced by 5-fluorouridine; further: on the % scale 0 is the no-effect control and ±100 the full control effect; nearly all actives have a fitted effect of over 55% in size
#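 Quantitative HTS, concentration-response format. 2,000 cells/well co-treated with 5-fluorouridine and compound, 16 hr in 5% CO2 at 37 °C; ONE-Glo luminescence read after 30 min.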
# FLuc modulator = counter-screen for miR-21 project: firefly luciferase inhibitors or activators; P08659; purified FLuc, Km substrates, luminescence inhibition; Potency, µM (top dose mostly 57.5 µM), for inactives: at the top dose activity change, negative = inhibition, hits mostly inhibitors; 360,000 compounds, 6.9% hits; AID 588342;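 further: plate controls were vehicle for no effect and reference inhibitor for full effect; nearly all actives have a fitted effect of over 55% in size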
# Target sequence (P08659 whole entry, looked up): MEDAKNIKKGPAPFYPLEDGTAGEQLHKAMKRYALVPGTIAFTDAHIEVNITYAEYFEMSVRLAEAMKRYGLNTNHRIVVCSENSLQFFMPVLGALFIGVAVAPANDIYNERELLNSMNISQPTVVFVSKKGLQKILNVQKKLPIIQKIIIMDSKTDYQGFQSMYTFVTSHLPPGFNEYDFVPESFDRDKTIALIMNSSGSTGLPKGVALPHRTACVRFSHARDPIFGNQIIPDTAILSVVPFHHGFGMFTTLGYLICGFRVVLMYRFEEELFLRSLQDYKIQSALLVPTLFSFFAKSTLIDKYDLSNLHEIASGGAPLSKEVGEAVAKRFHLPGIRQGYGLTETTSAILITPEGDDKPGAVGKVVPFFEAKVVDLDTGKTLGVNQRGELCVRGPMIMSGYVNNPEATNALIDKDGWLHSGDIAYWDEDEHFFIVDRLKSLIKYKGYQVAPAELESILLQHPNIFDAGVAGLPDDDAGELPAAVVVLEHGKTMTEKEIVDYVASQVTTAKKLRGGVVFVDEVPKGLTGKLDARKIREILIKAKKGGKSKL
#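 Biochemical qHTS of compounds, final roughly 60 µM downward over six points, against 10 nM purified firefly luciferase using Km concentrations of substrates (10 uM D-luciferin, 10 uM ATP) in Tris acetate pH 7.5 buffer; luminescence output.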
# ELG1 genotox = genotoxicity induction in ELG1-luciferase HEK293T cells. HEK293T ELG1-luciferase reporter, luminescence, 16 h. 330,000 compounds, 1.3% hits. Potency, µM (highest dose often 46 µM), without a hit: top-dose activity change, positive = activation, actives largely listed as activators; further: % of control where 0% means no effect; nearly all actives have a fitted effect of over 60% in size
#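 Genotoxic stress is detected as increased luminescence from luciferase-tagged ELG1 in HEK293T cells, measured with ONE-Glo after a 16 hr treatment at 37 °C.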
# SMN2 splice up = enhancers of SMN2 splice variant expression; HEK293 SMN2-luciferase splicing reporter, luminescence, 30-36 h; Potency, µM (titrated, usually from 46.1 µM), inactives show at the top dose activity change, positive = activation, hits mostly activators; 210,000 compounds, 2.8% hits; AID 1458; further: % of control where 0% means no effect; nearly all actives have a fitted effect of over 55% in size
#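 HEK293 cells carry an SMN2 minigene-luciferase reporter in which exon 7 inclusion puts luciferase in frame. Cells were seeded at 2000 cells/well, attached for 10-12 hours, then exposed to compounds for 30-36 hours at 37C before ONE-Glo luminescence.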
# NPC1 prom act = NPC1 promoter activation; Huh7 NPC1 promoter luciferase reporter, 24 h; Potency, µM (highest dose often 9.22 µM), without a hit: at the highest dose activation, actives largely listed as activators; 320,000 compounds, 2.4% hits; AID 485313; further: % of control where 0% means no effect; nearly all actives have a fitted effect of over 60% in size
#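 Readout is luciferase luminescence, reflecting NPC1 promoter activation in stably transfected Huh7 cells after 24 h compound exposure at 37 °C in reduced-serum medium with 10% FBS.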
# Rab9 promoter act = Rab9 promoter activation; Potency, µM (series often up to 9.22 µM), without a hit: top-dose activation, negative = inhibition, usual class: activators; Huh7 Rab9 promoter-luciferase reporter, luminescence, 24 h; 320,000 compounds, 2.8% hits; AID 485297; further: % of control where 0% means no effect; nearly all actives have a fitted effect of over 60% in size
#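 Luminescence read-out: Huh7 cells stably expressing Rab9-luciferase, treated 24 h with compound at 37 °C, then lysed with luciferase reagent for 10 min at ambient before reading.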
# Active calls of the source: *; ? = inconclusive; nt = not tested or not shown; ! = a repeat was not active; [ ] = another dose, or the depositor's remark. Shown are actives, neighbours in structure and some others; about 9.4% of the full set was active somewhere. The call rests on the fitted dose curve; in most records, active means well fitted curve in the direction sought with a large enough effect; inconclusive means small, poorly fitted or top-dose-only effect, or another doubt; inactive means no such curve, though single readings can be large; an effect the other way counts as inactive or inconclusive. Potency means the concentration at half of the fitted maximal effect.
SMILES,ELG1 repair inh,FLuc modulator,ELG1 genotox,SMN2 splice up,NPC1 prom act,Rab9 promoter act
CC1=CC(=C2C(=O)c3ccccc3C2=O)C=C(C)N1Cc1ccco1,?,3.4µM*,18%,14µM*,2.2µM*,1.6µM*
CC(C)c1ccc(OCC(=O)N(Cc2cccs2)C2CCS(=O)(=O)C2)cc1 (centres undefined),nt,-2%,nt,-14%,nt,nt
CCC(=O)Nc1ccc2nc(C3CC3)n(Cc3ccc(C(C)(C)C)cc3)c(=O)c2c1,?,1.5µM*,1.6µM*,nt,0.32µM*,?
c1ccc2nc3c(nc2c1)OCC1CCCCN31 (centres undefined),?,3.8µM*,?,nt,4.5µM*,2.5µM*
Cc1cc[n+](C2=C([O-])c3ccccc3C(=O)/C2=N\S(=O)(=O)c2cccs2)cc1C,23µM*,-15%,-15%,-82%,-12%,-17%
CCN(CC)S(=O)(=O)c1ccc2c(c1)N(CC(=O)N1CCN(c3cccc(Cl)c3)CC1)C(=O)CO2,nt,0%,nt,nt,nt,nt
CCOC(=O)c1ccc(NC(=O)CC2C(=O)N(c3cccc(OC)c3)C(=O)N2CCOC)cc1 (centres undefined),-13%,-1%,1%,4µM*,-2%,-1%
Cc1ccc(O)c(NC(=O)c2cc([N+](=O)[O-])ccc2Cl)c1,?,0%,-15%,-82%,0%,-8%
O=C(CSC1=NCCN1)c1ccccc1,nt,nt,nt,-7%[9.22 µM],nt,nt
COc1ccccc1C(=O)Nc1nnc(S(=O)(=O)N2CCCCCC2)s1,15%,11µM*!,-1%,nt,-2%,-1%
CCNC(=S)N/N=C/c1cc(C)n(-c2ccc(Cl)cc2)c1C,?,17µM*,?,18µM*,?,?
Cc1ccc(/C(N)=N/OC(=O)c2ccc(F)cc2)cc1,?,4.8µM*,10µM*,?,16%,15%
COc1ccc(N2CCN(C(=O)c3ccc(COc4ccc([N+](=O)[O-])cc4)o3)CC2)cc1,21µM*,-3%,-8%,nt,-5%,-2%
CCn1cc(C(=O)NC(C)CCc2ccccc2)c(=O)c2cc(S(=O)(=O)N(C)C)ccc21 (centres undefined),21µM*,1%,2%,nt,-8%,2%[1.84 µM]
CCc1ccc(Nc2n[n+](-c3ccccc3)c(/C=C/c3ccccc3)s2)cc1,?,12µM*,-7%,nt,1%,-2%
COc1ccc(-c2cc(C(=O)Nc3ccc(C)c(C)c3)no2)cc1,7%,-1%,4%,nt,10%,23%
CCN(C(=O)Cn1nnc2sc3c(c2c1=O)CCC(C(C)(C)C)C3)c1cccc(C)c1 (centres undefined),nt,-1%,nt,-6%,nt,nt
CCc1ccc(-n2nc(C)c3c(C)cc(=O)n(CC(=O)NCc4ccc(C)cc4)c32)cc1,nt,0%,nt,nt,nt,nt
Cc1ccc(N2CC(NC(=O)C3CC3)CC2=O)cc1C (centres undefined),nt,0%,nt,nt,nt,nt
O=C(/C=C/c1ccc([N+](=O)[O-])cc1)Nc1cccc(S(=O)(=O)NC2=NCCCCC2)c1,15µM*,nt,-9%,nt,nt,nt
COc1ccc(/C=C2\Sc3ccc(C(=O)N4CCc5ccccc5C4)cc3N(C)C2=O)cc1,-2%,?,-5%,10%,-5%,-4%
CN(C)S(=O)(=O)c1cccc(-c2nnc(-c3ccccc3)o2)c1,?,24µM*,?,10%,?,?
Clc1ccccc1-c1nc(-c2ccncc2)no1,?,6.7µM*,10µM*,?,4µM*,1.3µM*
COc1cccc(C(=O)Nc2cccc(C(=O)OCc3cc(=O)n4c(C)csc4n3)c2)c1,nt,-4%,nt,nt,nt,nt
CCCCc1ccc(-c2ccc(Br)cc2)nc1,?,1.2µM*,?,3.5µM*,1.3µM*,1µM*
SMILES,ELG1 repair inh,FLuc modulator,ELG1 genotox,SMN2 splice up,NPC1 prom act,Rab9 promoter act
N/C(=N\OC(=O)/C=C/c1ccccc1Cl)c1ccccn1,?,0.6µM*,?,?,0.5µM*,0.28µM*
CCc1nnc(NC(=O)c2sc3nc4c(cc3c2N)CCCCCC4)s1,?,4.8µM*,?,13µM*,?,2.8µM*
O=C1CC(c2ccccc2)=Nc2ccccc2N1,?,-12%,-2%,-8%,2%,27%
Cc1ccc(C(=O)NC(=S)Nc2ccccc2C(F)(F)F)cc1C,12%,24µM*,1%,-17%,3%,-2%
CC(=O)Nc1ccc(OS(=O)(=O)c2ccccc2C)cc1,17%,0%,3%,nt,0%,15%
CCc1ccccc1NC(=O)c1cn(C)c(=O)c2ccccc12,nt,1%,nt,6%,nt,nt
COc1ccc(CN2CCN(C(=O)c3cccc4ccccc34)CC2)cc1Br,?,1%,-11%,nt,-4%,0%
CN(C)c1ccc(NC(=O)Cn2cc3c(n2)CCCC3)cc1,?,19µM*,?,-4%,9%,0%
Cc1ccc(C)c(NC(=O)CSc2c3c(nc4ccc(Cl)cc24)CCCC3)c1,nt,4%,nt,-9%,nt,nt
CCc1ccc(S(=O)(=O)c2nnn3c2nc(NCCc2ccccc2)c2sccc23)cc1,nt,51%,nt,nt,nt,nt
CCOC(=O)c1cn2c(C)cccc2n1,3%,1%,7%,21%,-2%,4%
COc1ccc(-n2c(C)cc(C(=O)COC(=O)c3ccc(O)cc3O)c2C)cc1,?,?,-4%,nt,-4%,-16%
COc1cccc(CNS(=O)(=O)c2c(C(=O)N3CCC(C)CC3)c(C)n(C)c2C)c1,nt,1%,nt,nt,nt,nt
CCOC(=O)c1c(NC(=O)COC(=O)c2ccccc2NC)sc(C(=O)N(C)C)c1C,18µM*,-1%,-30%,nt,-4%,0%
Cc1c(-c2nc(-c3ccc4c(c3)[nH]c(=O)n4C)no2)cccc1[N+](=O)[O-],nt,0%,nt,nt,nt,nt
Clc1ccc(-c2cnc(Oc3ccccc3)nc2)cc1,?,2.7µM*,?,14µM*,0.79µM*,2.8µM*
CCOCCCNC(=O)c1cn(C)c2ccc(S(=O)(=O)N3CCCCC3)cc2c1=O,-4%,1%,0%,nt,0%,-3%
O=c1c2cccc3c(N4CCOCC4)ccc(c32)c2nc3ccccc3n12,?,5.4µM*,?,-21%,-1%,1%
FC(F)(F)c1nc2cc3nc4ccccc4[nH]c3cc2n1,?,24µM*,0%,nt,?,?
CCn1cc(/C=C(\NC(=O)c2ccc(OC)c(OC)c2)C(=O)NCCCn2ccnc2)c2ccccc21,nt,3%,nt,6%,nt,nt
CCc1nnc2sc(-c3ccc(NC(=O)c4ccco4)cc3)nn12,5%,-18%,1%,-13%,3%,6%
Cc1cc(C)c(NC(=O)Cn2c(=O)n(CCCCC(=O)NCc3ccccc3Cl)c(=O)c3ccccc32)c(C)c1,nt,-5%,nt,-4%,nt,nt
c1cc(Nc2ncnc3sccc23)cc(-c2nnc3n2CCCCC3)c1,23µM*,?,-14%,-25%,7%,7%
